# Source: PubChem BioAssay AID504725 (Broad Institute, 2011)
# Measured potencies and affinities stand elsewhere. Active and inactive are the calls of the source. No rule for the calls is given here.
# Target: KSHV LANA C-terminal domain (residues 932-1162) binding to LBS DNA (UniProt O40947)
# Assay: inhibitors of C-LANA binding to LBS DNA, dose response, biochemical, fluorescence polarization, cherry-picked samples (AID 504725)
# Settings: MBP-C-LANA / FAM-LBS DNA fluorescence polarization, percent change from plate compound-well median; series mostly up to 35 µM
row,SMILES,outcome
1,COCCN(C(=O)CN1CCCc2ccccc21)c1c(N)n(Cc2ccccc2)c(=O)[nH]c1=O,inactive
2,Cc1ccc(S(=O)(=O)/N=C2/C=C(Sc3ncn[nH]3)C(=O)c3ccccc32)cc1,inactive
3,CC(C)N(C(=S)Nc1cccnc1)c1ccccc1,inactive
4,CC(C)N(Cc1ccccc1)C(=O)Cn1c(=O)cnc2ccccc21,inactive
5,CCOC(=O)C1(Cc2cccc(F)c2)CCN(Cc2c(C)nn(CC)c2C)CC1,inactive
6,Cc1cc(-c2nnc(SCC(=O)Nc3ccccc3)n2C)no1,inactive
7,CCOC(=O)C(C)(C)N(Cc1ccccc1C)S(=O)(=O)c1ccc(Cl)c([N+](=O)[O-])c1,inactive
8,CC(C)CC(=O)Nc1nnc(CSCc2ccc(F)cc2)s1,inactive
9,COc1ccc(Cl)cc1C(=O)NNC(=O)c1cc2ccccc2o1,inactive
10,O=C1/C(=C/c2ccco2)SC(=S)N1c1cccnc1,inactive
11,CCn1c(CN2CCCCC2)nc2cc(S(=O)(=O)N3CCCCC3)ccc21,inactive
12,Cc1ccc2cccc(OCC(=O)NCCC3=CCCCC3)c2n1,inactive
13,CCN(C(=O)COC(=O)c1ccc([N+](=O)[O-])o1)C1CCCCC1,inactive
14,O=C(O)CCN1C(=O)/C(=C\c2ccc(-c3nc4ccccc4s3)o2)SC1=S,inactive
15,CC(=O)NC(C(=O)c1ccccc1)C(=O)c1ccccc1,inactive
16,Cc1cnc(NC(=O)Cc2c[nH]c3ccccc23)s1,inactive
17,CCOc1ccc(C(C)NC(=O)c2ccccc2OCc2c(C)noc2C)cc1OCC (stereo not drawn),inactive
18,O=C(Cn1ncc(N2CCCC2)c(Cl)c1=O)c1ccc(Cl)cc1,inactive
19,CCN(CC(=O)Nc1c(F)cccc1F)C(=O)CCCc1cccs1,inactive

row,SMILES,outcome
1,CC(=O)Nc1ccc(S(=O)(=O)Nc2ccccc2N2CCOCC2)cc1,inactive
2,O=C(Nc1ccccc1F)c1coc(=O)c(Br)c1,inactive
3,O=C(NCCCN1CCCC1=O)c1ccc2c(c1)ncn2C1CCCCC1,inactive
4,COc1cc(SC)ccc1C(=O)OCC(=O)N1CCN(C(C)=O)CC1,inactive
5,O=C(c1coc(=O)c(Br)c1)N1CCCc2ccccc21,inactive
6,Cc1ccc(NS(=O)(=O)c2ccc(C(=O)NCCCN3CCCC3=O)cc2)cc1,inactive
7,O=C(COC(=O)c1ccc([N+](=O)[O-])o1)NCCCc1ccccc1,inactive
8,Cc1nn(CC(=O)c2ccc(Br)s2)c(C)c1[N+](=O)[O-],inactive
9,CSc1ncccc1C(=O)OCCCC(=O)c1ccc(F)cc1,inactive
10,Cc1ccc(OCC(=O)NC(=S)Nc2cccc(NC(=O)c3ccc(Cl)cc3Cl)c2)cc1,inactive
11,Brc1c(CSc2nncc3ccccc23)nc2ccccn12,inactive
12,Cc1cccc(Nc2nc(N)c([N+](=O)[O-])c(NCc3ccccc3)n2)c1,inactive
13,CCOC(=O)CCCn1c(C)nc(=O)c(-c2ccccc2)c1C,inactive
14,O=C(O)c1ccccc1NC(=O)c1cc(-c2ccccc2)nc2ccccc12,inactive
15,Cc1ccc(N2CC(C(=O)Nc3nnc(SCC(=O)Nc4nc(C)cs4)s3)CC2=O)cc1 (stereo not drawn),inactive
16,CC1Cc2ccccc2N1C(=O)CCS(=O)(=O)c1cccs1 (stereo not drawn),inactive
17,Nc1cc(N)nc(SCC(=O)N2CCCCC2)n1,inactive
18,Cc1c(NC(=O)CCC2CCCCC2)cc(C(=O)N2CCOCC2)cc1[N+](=O)[O-],inactive
19,COc1ccc(-c2cnc3n2CCCCC3)cc1,inactive
